E coli growth-1 – E. coli growth inhibition, primary screen, OD600; Escherichia coli growth, 23 h; active compounds read low; OD600 absorbance (concentration not given with the values); 330,000 tested, 0.21% active;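 active = OD600 absorbance below the run mean of sample wells minus 3.6 SD, in any replicate, cut at about 0.56 in these data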
Tat export inh – E. coli Tat export inhibitors, primary screen, MC4100, TorA-mCherry reporter, fluorescence, single point | inhibition, % at 10 µM | 340,000 tested, 0.036% active;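 active = mean replicate inhibition at least 50% and at least half of replicates individually reaching 50%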;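 note: exported cargo escapes ClpAP degradation while cytoplasmic cargo is degraded and loses fluorescence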
phage Ecoli inh – growth loss of phage-infected E. coli, primary screen, RecBCD inhibitor project, absorbance, with phage, HTS | inhibition, % at 11.9 µM | 360,000 tested, 0.26% active; in the data active = inhibition above about 11%
E coli growth-2 – E. coli V3065 growth inhibition, primary screen, counter-screen for AddAB inhibitor project, absorbance, OD600; AID 449728, 2010; inhibition, % at 11.9 µM; 330,000 tested, 0.27% active; 18 h;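 active = inhibition above the campaign's mean inhibition across all tested compounds plus 3 SD, cut at about 9.9% in these data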;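 note: uninfected addAB+ strain grown without phage in ampicillin broth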
AddAB inh – growth inhibition of E. coli expressing H. pylori AddAB, primary screen, AddAB inhibitor project, absorbance | inhibition, % at 11.9 µM | 330,000 tested, 0.29% active | AID 435030, 2010; in the data active = inhibition above about 12%
AddAB conf – growth loss of phage-infected E. coli expressing H. pylori AddAB, confirmation, AddAB inhibitor project, absorbance, E. coli V3065, T4 phage, triplicate | OD; T4 phage with gene 2 nonsense mutations | AID 488942, 2010 | shares compounds with AddAB inh | 880 tested, 64% active | inhibition, % at 11.9 µM;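 active = mean inhibition above a set limit taken from the earlier primary screen, cut at about 13% in these data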;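 note: higher means less bacterial growth since AddAB block lets phage replicate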
RecBCD counter – growth loss of RecBCD+ E. coli with mutant T4 phage, counter-screen for AddAB inhibitor project, absorbance, V66 E. coli; shares compounds with AddAB inh; OD growth; inhibition, % at 11.9 µM; 880 tested, 73% active; AID 488955, 2010;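 active = mean inhibition above the mean of solvent-only control wells plus 3 SD, cut at about 4% in these data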;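 note: optical density read after an 18 h incubation at 37 °C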
Bact viability – bacterial viability inhibition counter-screen, confirmation, counter-screen for AddAB inhibitor project, absorbance; shares compounds with AddAB inh; absorbance (AddAB counterscreen); inhibition, % at 11.9 µM; 880 tested, 35% active; in the data active = inhibition above about 25%
RecBCD conf – growth loss of phage-infected RecBCD+ E. coli, confirmation, RecBCD inhibitor project, absorbance, E. coli V66, T4 gene 2 phage; shares compounds with phage Ecoli inh; 890 tested, 45% active; inhibition, % at 11.9 µM; E. coli V66 + T4 2- phage, growth OD;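 active = mean inhibition over triplicates exceeding the hit threshold derived in the original primary screen, cut at about 11% in these data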
Ecoli viability – E. coli viability inhibition, counter-screen for RecBCD inhibitor project, absorbance, high throughput; absorbance (OD) growth; inhibition, % at 11.9 µM; 890 tested, 29% active; AID 651983, 2013; shares compounds with phage Ecoli inh; in the data active = inhibition above about 20%;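 note: E. coli strain V66 grown with compound alone and no phage infection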
AddAB phage OD – growth loss of phage-infected AddAB-carrying E. coli, confirmation, counter-screen for RecBCD inhibitor project, absorbance, E. coli V3065, T4 phage; shares compounds with phage Ecoli inh; E. coli expressing H. pylori AddAB + T4 phage, OD growth; gene 2 mutant T4, recBCD-deleted host; 890 tested, 45% active; inhibition, % at 11.9 µM;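 active = mean inhibition above the solvent-only control wells' mean plus 3 SD, cut at about 22% in these data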;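 note: higher means less bacterial growth from phage killing when AddAB is blocked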
Hits are given with their value; 0 = inactive; ? = inconclusive; - = no result shown; ! = not confirmed by another sample. An excerpt weighted towards active compounds, which were near 0.5% of everything screened.

SMILES | E coli growth-1 | Tat export inh | phage Ecoli inh | E coli growth-2 | AddAB inh | AddAB conf | RecBCD counter | Bact viability | RecBCD conf | Ecoli viability | AddAB phage OD
COc1cc(C=NNC(=O)c2sc3nc(C)cc(C)c3c2N)ccc1O | 0 | - | - | - | - | - | - | - | - | - | -
COc1ccc(C(=O)CSc2nnc3ccc(-c4ccccn4)nn23)cc1 | 0 | 0 | 25 | 0 | 0 | - | - | - | 0 | 0 | 0
COc1ccc(OCC(=O)NN=C(C)c2ccc(OC)cc2)cc1 | 0 | - | - | - | - | - | - | - | - | - | -
CO[C@H]1C=CO[C@@]2(C)Oc3c(C)c(O)c4c(O)c(c(C=NN5CCN(C)CC5)c(O)c4c3C2=O)NC(=O)C(C)=CC=C[C@H](C)[C@H](O)[C@@H](C)[C@@H](O)[C@@H](C)[C@H](OC(C)=O)[C@@H]1C | - | 75.0 | 76.4 | 41.6 | 48.7 | - | - | - | 78.2 | 90.1 | 92.8
S=C(NCCc1ccccc1)NC1CCCCCC1 | 0 | 0 | 0 | 0 | 0 | - | - | - | - | - | -
COc1cccc(NC(=O)Nc2ccc(C)c(Cl)c2)c1 | 0 | 0 | 0 | 0 | 0 | - | - | - | - | - | -
Cc1ccc2ccc(C(Nc3ccccc3)c3ccccc3)c(O)c2n1 (stereo unspecified) | - | - | 12 | - | - | - | - | - | 0 | 0 | 0
C=CC[n+]1c(/C=C2\C=Cc3cc(C)ccc3N2CC)ccc2ccccc21 | 0 | 0 | 12 | 22 | 20 | 66 | 6.6 | 0 | 0 | 0 | 36
Cn1c(/C=C/c2ccc([N+](=O)[O-])o2)nc2ccccc2c1=O | 0.44 | 0 | - | 79 | 63 | 99 | 29 | 100 | - | - | -
CNC(=O)c1[nH]cnc1C(=O)NC(Cc1ccccc1)C(=O)OCc1ccccc1 (stereo unspecified) | 0 | - | - | - | - | - | - | - | - | - | -
O=[N+]([O-])c1ccc(C=Nc2ccc(Cl)c([N+](=O)[O-])c2)s1 | - | 0 | 0 | - | - | - | - | - | - | - | -
Cc1ccnc2c1ccc1c(C)ccnc12 | 0.277 | 0 | - | 36.8 | 38.7 | 69.6 | 24.6 | 0 | - | - | -
CC(CC(=O)Nc1ccccc1F)=NNC(=O)Cc1ccc(Cl)cc1 | 0 | - | - | - | - | - | - | - | - | - | -
Cc1ccc2ccc3cccnc3c2n1 | - | 0 | 0 | 0 | 0 | - | - | - | - | - | -
c1ccc2c3c([nH]c2c1)-c1[nH]ncc1CC3 | 0 | 0 | 0 | 0 | 0 | - | - | - | - | - | -
Oc1ccc(N=Nc2ccc3c(c2)OCCO3)c2cccnc12 | 0 | 0 | 15 | 0 | 0 | - | - | - | 0 | 0 | 0
CCCc1nnc(NC(=O)c2cn(CC)c3cc(N4CCN(C)CC4)c(F)cc3c2=O)s1 | 0.07 | - | 43 | 97 | 99 | 99 | 91 | 101 | 42 | 72 | 98
COc1ccc(NC(=O)Nc2ccc(F)cc2F)c(C)c1 | 0 | 0 | 0 | 0 | 0 | - | - | - | - | - | -
COc1ccc(Cl)cc1C(Nc1cccnc1)c1ccc2cccnc2c1O (stereo unspecified) | 0 | 0 | 16 | 23 | 14 | 0 | 12 | 0 | 0 | 0 | 0
Cc1ccc(-c2cc(C(=O)NN=Cc3c[nH]c4ccccc34)[nH]n2)cc1 | 0 | - | - | - | - | - | - | - | - | - | -
O=C(NN=Cc1ccco1)C(=O)Nc1cccc(C(F)(F)F)c1 | - | - | 0 | - | - | - | - | - | - | - | -
COc1ccccc1NS(=O)(=O)c1cccc(C(=O)NN=Cc2ccc([N+](=O)[O-])o2)c1 | 0 | - | - | - | - | - | - | - | - | - | -
O=C(Nc1ccccc1)Nc1ccc2snnc2c1 | 0 | 0 | 0 | 0 | 0 | - | - | - | - | - | -
Cc1ccc(C(C)C)c(OCc2ccc(C(=O)N/N=C/c3ccc(O)cc3O)cc2)c1 | - | 0 | 27 | 15 | 13 | 15 | 18 | 0 | 14 | 0 | 24
N#Cc1ccc(NC(=O)Nc2ccc(Cl)cc2)cc1 | 0.49 | 0 | 13 | 15 | 16 | 16 | 18 | 0 | 14 | 0 | 0
SMILES | E coli growth-1 | Tat export inh | phage Ecoli inh | E coli growth-2 | AddAB inh | AddAB conf | RecBCD counter | Bact viability | RecBCD conf | Ecoli viability | AddAB phage OD
O=C1c2ccccc2NC(c2ccc(Cl)cc2Cl)N1O (stereo unspecified) | 0 | ? | 12 | 0 | 0 | - | - | - | 0 | 0 | 0
COc1ccc(O)c(/C=N/NC(=O)c2ccc(CSc3nc(C)cc(C)n3)cc2)c1 | - | 0 | 11 | 11 | 16 | 0 | 8.0 | 0 | 0 | 0 | 0
O=C(Nc1cc(Cl)ccc1-n1cncn1)c1ccc([N+](=O)[O-])o1 | 0 | 0 | 16 | 32 | 99 | 92 | 12 | 57 | 0 | 0 | 98
C/C(=C\C(=O)OCCCCCCCCC(=O)O)C[C@@H]1OC[C@H](C[C@@H]2O[C@H]2[C@@H](C)[C@H](C)O)[C@@H](O)[C@H]1O | - | 128 | 0 | 0 | 18 | 0 | 18 | 0 | - | - | -
COc1ccc(NC(=O)Cn2cc(C(=O)c3ccco3)c3ccccc32)cc1 | 0 | 0 | 18 | 18 | 16 | 13 | 13 | 0 | 0 | 0 | 0
O=[N+]([O-])c1ccc(/C=N\NS(=O)(=O)c2ccc(F)cc2)o1 | - | 0 | 0 | 20 | 93 | 99 | 8.0 | 54 | - | - | -
CCOc1cc(C=NNC(=O)C(=O)NN=Cc2ccc(O)c(OCC)c2)ccc1O | 0 | - | - | - | - | - | - | - | - | - | -
Cn1c(O)c(/C=N/NC(=O)c2cc3ccccc3cc2O)c2ccccc21 | - | 0 | 22 | 25 | 23 | 25 | 25 | 0 | 19 | 23 | 30
COc1c(N2CCNC(C)C2)c(F)cc2c(=O)c(C(=O)O)cn(C3CC3)c12 (stereo unspecified) | 0.061 | - | - | 102 | 100 | 101 | 101 | 103 | - | - | -
COc1cc(C=NNC(=O)CCC(=O)Nc2ccc(F)cc2)ccc1O | 0 | - | - | - | - | - | - | - | - | - | -
N#Cc1c(NC(=O)c2ccccc2)sc2c1CCC2 | 0 | 0 | 0 | 0 | 0 | - | - | - | - | - | -
CCCCNC1=CC(=O)C(=O)c2ccccc21 | 0.42 | 0 | 21 | 25 | 29 | 32 | 9.9 | 0 | 13 | 0 | 22
CCN1/C(=C/C(C)=C/c2sc3ccccc3[n+]2CC)Sc2ccccc21 | 0.21 | 0 | 14! | 38 | 33 | 55 | 20 | 58 | 23 | 25 | 68
CCCCN(CCCC)C(=O)c1cn(CC)c2cc(N3CCN(C)CC3)c(F)cc2c1=O | 0.049 | 71 | 98 | 101 | 102 | 104 | 102 | 103 | 100 | 101 | 100
Nc1ccc(S(=O)(=O)Nc2ccc(Cl)nn2)cc1 | 0 | 0 | 16 | 12 | 20 | 19 | 11 | 30 | 12 | 0 | 39
O=C1NC(Cc2ccccc2)C(=O)N1Cc1ccccc1 (stereo unspecified) | 0 | 0 | 0 | - | - | - | - | - | - | - | -
